In PubChem BioAssay (NCATS):
Values joined by “and” are separate entries in the source; they are usually repeats but may differ in a detail not shown here. Identical values can stand only once. Inconclusive results are not listed. Active and inactive are the calls of the source. Unless noted, calls come from the whole dose curve; as a rule, active = well fitted curve in either direction with a large enough effect (not every such curve was filed as active); inconclusive = small, poorly fitted or top-dose-only effect, or another doubt; inactive = flat fitted curve, though single readings scatter.

system: not listed separately; experiment: Stat Signaling Pathway (AID 446); conditions: ME-180 SIE beta-lactamase reporter, IL-6 stimulated, 5 h; at 7.69 µM (top of the series) unless noted;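 note: ME-180 cervical cancer cells given 40 pM IL-6 alongside compound; SIE-controlled beta-lactamase reporter measured as 460/530 nm FRET emission ratio; % is set by controls: 0 for no effect and ±100 for the full control effect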
Procedure, shortened: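 ME-180 SIE-bla cells; overnight plating; cpd + IL-6 40 pM, 5 h, 37 C; LiveBLAzer 2.5 h RT; 460/530 nm emission ratio. Normalized to 300 pM IL-6 and 125 nM JAK inhibitor controls.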

For CN(Cc1ccco1)c1ccnc(-c2cccc(NS(C)(=O)=O)c2)n1, which activity, negative = inhibition is on record?
The activity, negative = inhibition was 2.34% (inactive).

Which activity, negative = inhibition does the source give for Cc1cccc(CNc2ncncc2-c2ccccc2C(F)(F)F)c1 here?
The activity, negative = inhibition was -0.642% (inactive).

With COc1ccccc1-c1ccc2ncnc(N(C)C)c2c1 as the compound, how does the activity, negative = inhibition read?
Its activity, negative = inhibition is -12.7% (inactive).

Which activity, negative = inhibition does the source give for COc1cccc(Nc2ncc3nc(C)c(=O)n(CCC#N)c3n2)c1 here?
Its activity, negative = inhibition is -8.39% (inactive).

For Cn1cccc1C(=O)N1CCC2(CC1)CN(Cc1cc(C(F)(F)F)cc(C(F)(F)F)c1)C2, which activity, negative = inhibition is on record?
The activity, negative = inhibition was -14.1% (inactive).

Which activity, negative = inhibition does the source give for COc1ccc2[nH]cc(CCNc3ncnc4ccc(-c5ccc(C(=O)N(C)C)cc5)cc34)c2c1 here?
The activity, negative = inhibition was -28.2% (inactive).

Which activity, negative = inhibition does the source give for CN(C)Cc1ccccc1-c1ccc2ncnc(NCc3ccccc3)c2c1 here?
Its activity, negative = inhibition is 11.3% (inactive).

With Cc1cccc(CNc2cc(-c3ccc(C(=O)N(C)C)cc3)ncn2)c1 as the compound, how does the activity, negative = inhibition read?
Its activity, negative = inhibition is -2.64% (inactive).

Which activity, negative = inhibition does the source give for COc1ccc2[nH]cc(CCNc3cc(-c4ccoc4)ncn3)c2c1 here?
The activity, negative = inhibition was 2.87% (inactive).

Which activity, negative = inhibition does the source give for Cc1cccc(CNc2ccnc(-c3ccc(C(=O)N(C)C)cc3)n2)c1 here?
Its activity, negative = inhibition is -2.13% (inactive).

Which activity, negative = inhibition does the source give for CN(C)Cc1ccccc1-c1nc(N(C)Cc2ccco2)c2ccccc2n1 here?
Its activity, negative = inhibition is 3.87% (inactive).

For Cc1cccc(CNc2nc(-c3ccoc3)nc3ccccc23)c1, which activity, negative = inhibition is on record?
Its activity, negative = inhibition is -10.1% (inactive).

For CNc1nc(-c2ccccc2OC)nc2ccccc12, which activity, negative = inhibition is on record?
Its activity, negative = inhibition is 17.7% (inactive).

For COc1ccccc1-c1cncnc1NCc1cccc(C)c1, which activity, negative = inhibition is on record?
The activity, negative = inhibition was -6.93% (inactive).

With CC(=O)N1CCC2(CC1)CCN(c1ccncc1)CC2 as the compound, how does the activity, negative = inhibition read?
Its activity, negative = inhibition is -6.23% (inactive).

With Cc1nc2cnc(N(C)C)nc2n(Cc2cccs2)c1=O as the compound, how does the activity, negative = inhibition read?
Its activity, negative = inhibition is -2.49% (inactive).

With c1ccc2c(Nc3ccncc3)nc(-c3ccoc3)nc2c1 as the compound, how does the activity, negative = inhibition read?
The activity, negative = inhibition was 3.23% (inactive).

With COCC(=O)N1CCC2(CCN(Cc3ccncc3)CC2)CC1 as the compound, how does the activity, negative = inhibition read?
The activity, negative = inhibition was 1.05% (inactive).

For CS(=O)(=O)Nc1cccc(-c2nc(N3CCOCC3)c3ccccc3n2)c1, which activity, negative = inhibition is on record?
Its activity, negative = inhibition is -10.3% (inactive).

With Cc1cccc(CNc2nc(-c3cccc(NS(C)(=O)=O)c3)nc3ccccc23)c1 as the compound, how does the activity, negative = inhibition read?
The activity, negative = inhibition was -23% (inactive).

For CNc1ncnc2ccc(-c3ccccc3OC)cc12, which activity, negative = inhibition is on record?
Its activity, negative = inhibition is -15.7% (inactive).

For N#CCCn1c(=O)cnc2cnc(N3CCNCC3)nc21, which activity, negative = inhibition is on record?
Its activity, negative = inhibition is -12.7% (inactive).

With CC(C)NC(=O)N1CCC2(CC1)CCN(C(=O)c1cnccn1)CC2 as the compound, how does the activity, negative = inhibition read?
Its activity, negative = inhibition is -2.84% (inactive).

Which activity, negative = inhibition does the source give for COc1ccc2[nH]cc(CCNc3ncnc4ccc(-c5ccccc5CN(C)C)cc34)c2c1 here?
The activity, negative = inhibition was 0.00328% (inactive).

With COCCNc1nc(-c2cccc(OC)c2)nc2ccccc12 as the compound, how does the activity, negative = inhibition read?
Its activity, negative = inhibition is -13.7% (inactive).

With CN(C)c1ccc(-c2cc(NCc3cccnc3)ncn2)cc1 as the compound, how does the activity, negative = inhibition read?
Its activity, negative = inhibition is 0.912% (inactive).

Which activity, negative = inhibition does the source give for COc1ccc2[nH]cc(CCNc3ncncc3-c3ccccc3CN(C)C)c2c1 here?
Its activity, negative = inhibition is 0.332% (inactive).

For Cc1ccccc1-c1nc(-n2ccnc2)c2ccccc2n1, which activity, negative = inhibition is on record?
Its activity, negative = inhibition is 0.874% (inactive).

With COc1ccccc1CNc1ccnc(-c2ccccc2C(F)(F)F)n1 as the compound, how does the activity, negative = inhibition read?
The activity, negative = inhibition was 4.24% (inactive).

For COc1ccccc1-c1nc(NCc2cnc(C)cn2)c2ccccc2n1, which activity, negative = inhibition is on record?
The activity, negative = inhibition was -5.06% (inactive).

Which activity, negative = inhibition does the source give for COc1ncc2nc(-c3ccc(Cl)cc3)c(=O)n(-c3ccccc3)c2n1 here?
Its activity, negative = inhibition is 0.109% (inactive).

For COCCNc1ncnc2ccc(-c3ccccc3CN(C)C)cc12, which activity, negative = inhibition is on record?
The activity, negative = inhibition was 4.88% (inactive).

With COc1ccc(C(=O)N2CCC3(CCN(C(=O)Nc4cccc(F)c4)CC3)CC2)cc1 as the compound, how does the activity, negative = inhibition read?
The activity, negative = inhibition was -5.59% (inactive).

For Cc1cccc(CNc2ccnc(-c3ccccc3CN(C)C)n2)c1, which activity, negative = inhibition is on record?
The activity, negative = inhibition was -5.22% (inactive).

molecular target: Glucocorticoid receptor (Homo sapiens) (UniProt P04150); experiment: GR-GFP Redistribution (AID 450;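 active = compounds whose dose series gives a full or clear partial fitted curve of increased nuclear translocation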; note: potency is the fitted concentration of half-maximal effect); conditions: U2OS GR-GFP nuclear translocation, laser cytometry, 2 h
Sequence (P04150 whole entry, looked up): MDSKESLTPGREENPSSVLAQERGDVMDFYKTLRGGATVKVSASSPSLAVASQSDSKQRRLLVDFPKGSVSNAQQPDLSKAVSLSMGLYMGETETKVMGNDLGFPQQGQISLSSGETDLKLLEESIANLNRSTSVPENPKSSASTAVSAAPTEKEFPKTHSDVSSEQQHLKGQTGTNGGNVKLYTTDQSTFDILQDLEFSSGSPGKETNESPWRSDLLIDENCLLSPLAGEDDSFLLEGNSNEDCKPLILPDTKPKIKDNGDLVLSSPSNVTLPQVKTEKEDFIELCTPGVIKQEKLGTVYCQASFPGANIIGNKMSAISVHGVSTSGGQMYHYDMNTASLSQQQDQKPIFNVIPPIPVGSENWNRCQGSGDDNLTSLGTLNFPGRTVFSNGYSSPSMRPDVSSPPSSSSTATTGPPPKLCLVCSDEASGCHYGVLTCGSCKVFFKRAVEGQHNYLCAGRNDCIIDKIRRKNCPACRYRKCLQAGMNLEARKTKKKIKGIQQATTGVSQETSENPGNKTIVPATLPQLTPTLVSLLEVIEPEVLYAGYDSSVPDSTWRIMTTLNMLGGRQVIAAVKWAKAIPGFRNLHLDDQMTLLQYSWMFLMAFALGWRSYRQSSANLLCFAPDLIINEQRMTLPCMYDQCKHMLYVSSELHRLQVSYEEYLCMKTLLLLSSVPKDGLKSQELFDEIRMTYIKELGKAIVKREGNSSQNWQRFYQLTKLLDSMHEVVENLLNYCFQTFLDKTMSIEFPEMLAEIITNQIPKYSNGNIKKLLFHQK

Which Potency does the source give for CN1CCCC[C@@H]1CCN1c2ccccc2Sc2ccc(S(C)=O)cc21 (stereo partly drawn) here?
The Potency was > 20.6 µM (inactive) and > 46 µM (inactive).

Which Potency does the source give for CN(Cc1ccco1)c1ccnc(-c2cccc(NS(C)(=O)=O)c2)n1 here?
The Potency was > 46 µM (inactive).

Which Potency does the source give for Cc1cccc(CNc2ncncc2-c2ccccc2C(F)(F)F)c1 here?
Its Potency is > 46 µM (inactive).

For COc1ccccc1-c1ccc2ncnc(N(C)C)c2c1, which Potency is on record?
Its Potency is > 46 µM (inactive).

With COc1cccc(Nc2ncc3nc(C)c(=O)n(CCC#N)c3n2)c1 as the compound, how does the Potency read?
The Potency was > 9.22 µM (inactive).

Which Potency does the source give for COc1ccc2[nH]cc(CCNc3ncnc4ccc(-c5ccc(C(=O)N(C)C)cc5)cc34)c2c1 here?
Its Potency is > 46 µM (inactive).

Which Potency does the source give for CN(C)Cc1ccccc1-c1ccc2ncnc(NCc3ccccc3)c2c1 here?
Its Potency is > 46 µM (inactive).

With Cc1cccc(CNc2cc(-c3ccc(C(=O)N(C)C)cc3)ncn2)c1 as the compound, how does the Potency read?
The Potency was > 46 µM (inactive).

Which Potency does the source give for COc1ccc2[nH]cc(CCNc3cc(-c4ccoc4)ncn3)c2c1 here?
Its Potency is > 46 µM (inactive).

With Cc1cccc(CNc2ccnc(-c3ccc(C(=O)N(C)C)cc3)n2)c1 as the compound, how does the Potency read?
The Potency was > 46 µM (inactive).

Which Potency does the source give for CN(C)Cc1ccccc1-c1nc(N(C)Cc2ccco2)c2ccccc2n1 here?
The Potency was > 46 µM (inactive).

With Cc1cccc(CNc2nc(-c3ccoc3)nc3ccccc23)c1 as the compound, how does the Potency read?
Its Potency is > 46 µM (inactive).

With CNc1nc(-c2ccccc2OC)nc2ccccc12 as the compound, how does the Potency read?
Its Potency is > 46 µM (inactive).

With COc1ccccc1-c1cncnc1NCc1cccc(C)c1 as the compound, how does the Potency read?
Its Potency is > 46 µM (inactive).

For Cc1nc2cnc(N(C)C)nc2n(Cc2cccs2)c1=O, which Potency is on record?
Its Potency is > 9.22 µM (inactive).

For c1ccc2c(Nc3ccncc3)nc(-c3ccoc3)nc2c1, which Potency is on record?
The Potency was > 46 µM (inactive).

Which Potency does the source give for CS(=O)(=O)Nc1cccc(-c2nc(N3CCOCC3)c3ccccc3n2)c1 here?
The Potency was > 46 µM (inactive).

Which Potency does the source give for Cc1cccc(CNc2nc(-c3cccc(NS(C)(=O)=O)c3)nc3ccccc23)c1 here?
The Potency was > 46 µM (inactive).

With CNc1ncnc2ccc(-c3ccccc3OC)cc12 as the compound, how does the Potency read?
Its Potency is > 46 µM (inactive).

With N#CCCn1c(=O)cnc2cnc(N3CCNCC3)nc21 as the compound, how does the Potency read?
Its Potency is > 9.22 µM (inactive).

Which Potency does the source give for COc1ccc2[nH]cc(CCNc3ncnc4ccc(-c5ccccc5CN(C)C)cc34)c2c1 here?
Its Potency is > 46 µM (inactive).

For COCCNc1nc(-c2cccc(OC)c2)nc2ccccc12, which Potency is on record?
Its Potency is > 46 µM (inactive).

With CN(C)c1ccc(-c2cc(NCc3cccnc3)ncn2)cc1 as the compound, how does the Potency read?
The Potency was > 46 µM (inactive).

Which Potency does the source give for COc1ccc2[nH]cc(CCNc3ncncc3-c3ccccc3CN(C)C)c2c1 here?
The Potency was > 46 µM (inactive).

Which Potency does the source give for Cc1ccccc1-c1nc(-n2ccnc2)c2ccccc2n1 here?
The Potency was > 46 µM (inactive).

With COc1ccccc1CNc1ccnc(-c2ccccc2C(F)(F)F)n1 as the compound, how does the Potency read?
The Potency was > 46 µM (inactive).

With COc1ccccc1-c1nc(NCc2cnc(C)cn2)c2ccccc2n1 as the compound, how does the Potency read?
The Potency was > 46 µM (inactive).

With COc1ncc2nc(-c3ccc(Cl)cc3)c(=O)n(-c3ccccc3)c2n1 as the compound, how does the Potency read?
Its Potency is > 9.22 µM (inactive).

For COCCNc1ncnc2ccc(-c3ccccc3CN(C)C)cc12, which Potency is on record?
The Potency was > 46 µM (inactive).
